{"source": "PubChem BioAssay AID1645852", "about": "(National Center for Advancing Translational Sciences (NCATS), 2021)", "note": "The whole screen tested about 1,200 compounds, of which about 160 (13%) were called active. Another 31% or so got no clear call; they are omitted. The call rests on the fitted dose curve; in most records, active means well fitted inhibition curve with a large enough effect; inconclusive means small, poorly fitted or top-dose-only effect; inactive means no such curve, though single readings can be large or run the other way. The list is a sample of the results. On the % scale 0 is the no-effect control and ±100 the full control effect; potency means the concentration at half of the fitted maximal effect."}
{"target": "Inositol hexakisphosphate kinase 1 (Homo sapiens) (UniProt Q92551)", "sequence (Q92551 whole entry, looked up)": "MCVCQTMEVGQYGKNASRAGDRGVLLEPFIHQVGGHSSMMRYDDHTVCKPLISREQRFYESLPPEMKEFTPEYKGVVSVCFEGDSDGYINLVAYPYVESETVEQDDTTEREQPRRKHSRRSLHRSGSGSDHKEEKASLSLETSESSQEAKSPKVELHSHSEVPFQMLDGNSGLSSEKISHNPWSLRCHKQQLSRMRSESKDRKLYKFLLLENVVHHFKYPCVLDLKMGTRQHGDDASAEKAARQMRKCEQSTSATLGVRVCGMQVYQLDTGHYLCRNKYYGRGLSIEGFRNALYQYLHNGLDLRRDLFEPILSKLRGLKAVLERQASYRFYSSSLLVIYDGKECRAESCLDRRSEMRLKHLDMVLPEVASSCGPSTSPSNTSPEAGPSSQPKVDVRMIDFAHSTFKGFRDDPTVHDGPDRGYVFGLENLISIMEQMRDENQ", "test": "Confirmatory qHTS assay for small molecule inhibitors of Inositol hexaphosphate kinase 1 (IP6K1); further: nearly all actives have a fitted effect of over 65% in size", "conditions": "recombinant IP6K1 kinase, ADP-Glo luminescence, 2 h; series mostly up to 49 µM; activity change, negative = inhibition: at the top concentration", "excerpt": "Assay Provider: Huijun Wei, M.S., Ph.D. School of Medicine, Johns Hopkins University, Baltimore, MD Inositol hexakisphosphate kinases (IP6Ks) catalyze pyrophosphorylation of inositol hexakisphosphate (IP6) into inositol 5-diphospho-1,2,3,4,6-pentakisphosphate (IP7), which is involved in numerous areas of cell physiology including glucose homeostasis, blood coagulation and neurological development. Inhibition of IP6Ks may be effective for the treatment of Type II diabetes, thrombosis, and psychiatric disorders. We performed a quantitative high throughput screen (qHTS) of 158,410 compounds for IP6K1 inhibitors using ankinase activity ADP-Glo Max assay. […] Medicinal chemistry SAR efforts in three chemical series identified potent IP6K1 inhibitors, which were further validated in an orthogonal LC-MS IP7 analysis.\nPROTOCOL TABLE SEQUENCE No. (e.g., 1, 2, 3, etc.); […] (e.g., Cells, Incubation, Reagent, etc.); VALUE and DESCRIPTION. 1. Reagent, 3 uL of 1.3 mM ATP and 130 uM IP6 mixture in assay buffer was dispensed to a white, 1536-well assay plate. 2. Compound, 23 nL of compounds of the top two doses (57.5 uM and 19.1 uM final concentration) of the libraries were dispensed into the mixture using the Kalypsis pintool. 3. Reagent, 1 uL of 2.4 uM IP6K1 was dispensed to the assay plates. 4. Incubation, 2 hr incubation at room temperature. 5. Reagent, 2 uL of ADP-Glo reagent was added to the wells. 6. Incubation, 1 hr incubation at room temperature. 7. Reagent, 4 uL or ADP-Glo substate was added to the wells. 8. Incubation, 45 min incubation at room temperature. 9. Detection, luminescence signal was detected using the ViewLux microplate imager (PerkinElmer)."}
{"smiles": "O=C(OCCN1CCOCC1)c1cccnc1Nc1cccc(C(F)(F)F)c1", "activity change, negative = inhibition": "-19.8% (inactive)"}
{"smiles": "CCOC(=O)c1ccc(NC(=O)CCS(=O)(=O)c2ccc(C)cc2)cc1", "activity change, negative = inhibition": "-10.6% (inactive)"}
{"smiles": "CCOC(=O)c1cc2c(=O)n3ccccc3nc2n(Cc2ccco2)c1=NC(=O)c1ccc(F)cc1", "activity change, negative = inhibition": "-13% (inactive)"}
{"smiles": "Cc1ccc(NC(=O)c2cc(S(=O)(=O)NCCC3=CCCCC3)ccc2F)cc1C", "activity change, negative = inhibition": "4.86% (inactive)"}
{"smiles": "Cc1ccc(-c2nnc3ccc(-c4ccoc4)nn23)nc1", "activity change, negative = inhibition": "0.0128% [at 92.2 µM] (inactive)"}
{"smiles": "CCc1ccccc1N1C(=O)CN(S(=O)(=O)CC)CC1(C)C(=O)NC1CCCCC1", "note": "(centres undefined)", "activity change, negative = inhibition": "22.6% (inactive)"}
{"smiles": "COc1c(C)cnc(CN(C)C(=O)C2CC(=O)N(C3CCCC3)C2)c1C", "note": "(centres undefined)", "activity change, negative = inhibition": "0.975% (inactive)"}
{"smiles": "CCOc1ccccc1NC(=O)C1CCCN(S(=O)(=O)c2cn(C)cn2)C1", "note": "(centres undefined)", "activity change, negative = inhibition": "-14.5% (inactive)"}
{"smiles": "CC(C)(C)OC(=O)N1CCC(c2c(C(=O)N3CCc4ccccc4C3)cnn2-c2ccc(F)cc2)CC1", "activity change, negative = inhibition": "4.4% (inactive)"}
{"smiles": "Cc1ccc(CNC(=O)CCc2c(C)nc3c(c(C)nn3-c3ccccc3)c2C)cc1", "activity change, negative = inhibition": "-6.31% (inactive)"}
{"smiles": "COc1ccc2ncc3c(-c4ccc(C)c(C)c4)nn(CC(=O)NC4CCCC4)c3c2c1", "activity change, negative = inhibition": "26.6% (inactive)"}
{"smiles": "CC1=C(C(=O)Nc2ccccc2Cl)C(c2cccs2)n2ncnc2N1", "note": "(centres undefined)", "activity change, negative = inhibition": "-29.2% (inactive)"}
{"smiles": "Cc1ccc(-c2cc(C(=O)Oc3ccccc3Cl)no2)cc1C", "activity change, negative = inhibition": "30.1% (inactive)"}
{"smiles": "Cc1cc(C)c(/C=C2\\C(=O)Nc3ccccc32)[nH]1", "activity change, negative = inhibition": "-5.46% (inactive)"}
{"smiles": "Cc1ccncc1C(=O)N1CCC2(CC1)CC(c1ccccc1)C(=O)N2C", "note": "(centres undefined)", "activity change, negative = inhibition": "-13.6% (inactive)"}
{"smiles": "CCOC(=O)c1ccc(CSc2nnc3cc(C)c4ccccc4n23)cc1", "activity change, negative = inhibition": "-13% (inactive)"}
{"smiles": "CC1(C)CN(C(=O)c2ccc(-c3cccc4nc(NC(=O)C5CC5)nn34)cc2)C1", "activity change, negative = inhibition": "7.31% (inactive)"}
{"smiles": "O=c1cc(-c2cccnc2)oc2c(-c3ccccc3O)nccc12", "activity change, negative = inhibition": "-25.6% (inactive)"}
{"smiles": "CCCS(=O)(=O)c1ncc(Cl)c(C(=O)Nc2scc(-c3ccccc3)c2C(=O)OCC)n1", "activity change, negative = inhibition": "-6.72% (inactive)"}
{"smiles": "Cc1ccc(-c2onc(C)c2C)cc1S(=O)(=O)Nc1ccccn1", "activity change, negative = inhibition": "-5.89% (inactive)"}
{"smiles": "O=c1ncn(Cc2ccccc2)c2ccc(-c3ccoc3)nc12", "activity change, negative = inhibition": "-9.81% (inactive)"}
{"smiles": "CCOc1cccc2c1N[C@@H](c1ccc(C(=O)O)cc1)[C@H]1CC=C[C@@H]21", "Potency": "20.6 µM (active)"}
{"smiles": "Cc1cccc(C(=O)N2CCC3(CC2)CC(c2ccccc2)CN(C)C3)n1", "note": "(centres undefined)", "activity change, negative = inhibition": "-16.6% (inactive)"}
{"smiles": "C#C[C@]1(O)CC[C@H]2[C@@H]3CCC4=C/C(=N/O)CC[C@@H]4[C@H]3CC[C@@]21CC", "Potency": "1.84 µM (active)"}
{"smiles": "C(=C\\c1ccccc1)/CN1CCN(c2nccc(-c3cccnc3)n2)CC1", "activity change, negative = inhibition": "-13.6% (inactive)"}
{"smiles": "O=c1c2ccccc2n(Cc2cccc(Cl)c2)c(=O)n1Cc1ccccc1", "activity change, negative = inhibition": "-4.11% (inactive)"}
{"smiles": "COc1ccc(C2Cn3nnc(C(=O)N4CCN(C(=O)c5ccc(C)cc5C)CC4)c3CO2)cc1", "note": "(centres undefined)", "activity change, negative = inhibition": "4.29% (inactive)"}
{"smiles": "Cc1ccc2c(c1)N(CC(=O)NCCCN1CCCCC1)C(=O)c1cccnc1O2", "activity change, negative = inhibition": "-8.72% (inactive)"}
{"smiles": "CO[C@H]1C=CO[C@@]2(C)Oc3c(C)c(O)c4c(O)c(c(/C=N/N5CCN(C)CC5)c(O)c4c3C2=O)NC(=O)/C(C)=C\\C=C[C@H](C)[C@H](O)[C@@H](C)[C@@H](O)[C@@H](C)[C@H](OC(C)=O)[C@@H]1C", "activity change, negative = inhibition": "-21.3% (inactive)"}
{"smiles": "COc1ccccc1N1CCN(S(=O)(=O)CCNC(=O)COc2ccc(F)cc2)CC1", "activity change, negative = inhibition": "0.724% (inactive)"}
{"smiles": "COc1cc(NC(=O)Nc2cccc(CNC(=O)O[C@H]3CCOC3)c2)ccc1-c1cnco1", "Potency": "8.2 µM (active)"}
{"smiles": "CN(C)[C@@H]1C(=O)C(C(N)=O)=C(O)[C@@]2(O)C(=O)C3=C(O)c4c(O)ccc(Cl)c4[C@@H](O)[C@H]3C[C@@H]12", "activity change, negative = inhibition": "-16.3% (inactive)"}
{"smiles": "CCOc1ncccc1C(=O)N1CCN(Cc2ccccc2)CC(O)C1", "note": "(centres undefined)", "activity change, negative = inhibition": "-4.84% (inactive)"}
{"smiles": "CCc1ccccc1N1CC(c2nc3ccccc3n2CCCCOc2ccccc2)CC1=O", "note": "(centres undefined)", "activity change, negative = inhibition": "-0.175% (inactive)"}
